Rows were chosen to be rich in hits. Some 17% of all compounds tested hit in one or more screens of this group.
TGFb inhibitor: blocks TGF-b signaling | HepG2 CAGA-GFP TGF-b/SMAD3 reporter, GFP fluorescence, 18 h; TGF-beta stimulated, 500 pg/mL final | AID 588855 | Potency, µM (top dose mostly 46.1 µM), for inactives: at the top dose activity, negative = inhibition, actives largely listed as inhibitors | actives 1.2% (n = 410,000); also: % is scaled to controls: 0 for no effect and ±100 for the full control effect; nearly all actives have a fitted effect of over 65% in size
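Inhibition of TGF-beta-driven CAGA-GFP reporter expression in HEPG2 cells is measured by cellular GFP fluorescence after 18 h stimulation with 500 pg/mL recombinant TGF-beta in 1% FBS medium at 37 degrees C.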
ATXN viability: viability counter-screen for ATXN expression inhibitors | S2 cells (HEK-293 line with an ATXN2-luciferase reporter) viability, CellTiter-Fluor protease fluorescence, 24 h | Potency, µM (series often up to 56.7 µM), actives largely listed as cytotoxic | actives 0.49% (n = 400,000); also: nearly all actives have a fitted effect of over 40% in size
TDP1 cell CPT: growth inhibition of DT40 Tdp1-/-;hTDP1 cells with camptothecin (screen for TDP1 inhibitors) | chicken DT40 Tdp1-/-;hTDP1 cells + 20 nM CPT, ATP luminescence, 48 h | Potency, µM (titrated, usually from 46.2 µM), for inactives: at the top dose activity change, negative = growth inhibition, most hits filed as inhibitors | actives 12% (n = 420,000); also: % is scaled to controls: 0 for no effect and ±100 for the full control effect; nearly all actives have a fitted effect of over 55% in size
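Chicken DT40 Tdp1-/- cells stably complemented with human TDP1 were seeded at 400 cells/well in medium containing 20 nM camptothecin, exposed to pin-transferred compounds, and grown at 37 °C for at least 48 hr. Viability was read as ATP luminescence.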
TDP1 cell noCPT: qHTS for Inhibitors of human tyrosyl-DNA phosphodiesterase 1 (TDP1): qHTS in cells in absence of CPT. DT40 Tdp1-/- hTDP1 cells, no CPT, ATP luminescence, 48 h. Potency, µM (top dose mostly 46.2 µM), without a hit: at the top dose activity change, negative = growth inhibition, usual class: inhibitors. actives 15% (n = 420,000); also: % is scaled to controls: 0 for no effect and ±100 for the full control effect; nearly all actives have a fitted effect of over 55% in size
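Chicken DT40 Tdp1-/- cells stably complemented with human TDP1 were seeded at 400 cells/well with DMSO in place of 20 nM camptothecin. After compound pinning, cells grew at least 48 hr at 37 °C; viability read by CellTiter-Glo luminescence.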
ATXN2 expr inh: reduces ATXN2 reporter expression in HEK-293 cells; actives 0.72% (n = 360,000); HEK-293 ATXN2-luciferase reporter, luminescence, 24 h; AID 1745845; Potency, µM (titrated, usually from 57 µM), inactives show at the top dose activity change, negative = inhibition, actives largely listed as inhibitors; also: % is scaled to controls: 0 for no effect and ±100 for the full control effect; nearly all actives have a fitted effect of over 55% in size
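ATXN2-luciferase reporter cells (luciferase flanked by upstream and downstream ATXN2 gene portions) were treated 24 h at 37 °C with compounds at up to 57 uM. SteadyGlo luminescence gave expression; GF-AFC fluorescence gave viability.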
HepG2 tox: kills HepG2 cells in TGF-b inhibitor counter-screen | actives 0.76% (n = 410,000) | Potency, µM (doses to about 46.1 µM), for inactives: at the highest dose activity change, negative = cytotoxicity, hits mostly cytotoxic | HepG2 CAGA-GFP viability, ATP luminescence, 18 h | AID 588856
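HepG2 CAGA-GFP cells (1000/well, DMEM with 1% FBS) received compound, then TGF-beta at 500 pg/mL final, and were incubated 18 hours at 37 degrees C. Viability was read by CellTiter-Glo luminescence. Media-only wells were set as complete cell-killing and DMSO as no toxicity.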
* hit, by the source's call. Calls follow the shape of the dose curve; as a rule, active = well fitted curve in the direction sought with a large enough effect; inconclusive = small, poorly fitted or top-dose-only effect, or another doubt; inactive = no such curve, though single readings can be large; an effect the other way counts as inactive or inconclusive. Potency is read from the fitted curve at half-maximal effect.

C(#CCN1CCOCC1)COCc1ccccc1 was read as TGFb inhibitor -9%, ATXN viability inactive, TDP1 cell CPT -9%, TDP1 cell noCPT -16%, ATXN2 expr inh -4% and HepG2 tox 6%.
Screening O=C(Nc1ccc(F)cc1)[C@@H](c1ccccc1)N1Cc2ccccc2C1=O returned TGFb inhibitor -19%, ATXN viability inconclusive, TDP1 cell CPT -4%, TDP1 cell noCPT -21%, ATXN2 expr inh -10% and HepG2 tox -20%.
Screening COc1cc2c(cc1OC)C1C(=O)c3c(cc4c(c3O)C=CC(C)(C)O4)OC1CO2 (configuration not stated) returned TDP1 cell CPT 1.3µM* and TDP1 cell noCPT 0.73µM*.
Screening COC(=O)C1=C(c2ccccc2OCc2ccccc2)C[C@@H]2CC[C@H]1N2C(=O)NCCOc1ccccc1Cl returned TGFb inhibitor inconclusive, ATXN viability inconclusive, TDP1 cell CPT inconclusive, TDP1 cell noCPT inconclusive, ATXN2 expr inh inconclusive and HepG2 tox -60%.
O=Cc1ccccc1 was read as TGFb inhibitor inconclusive, ATXN viability inactive, TDP1 cell CPT 4%, TDP1 cell noCPT 16% and HepG2 tox 14%.
Screening CCCC(=O)Nc1ccc(N2CCN(CC)CC2)c(Cl)c1 returned TGFb inhibitor 26%, ATXN viability inactive, TDP1 cell CPT 3%, TDP1 cell noCPT inconclusive, ATXN2 expr inh 3% and HepG2 tox 3%.
Cc1cc2c(cc(C(=O)N3CCC(C(=O)NC4CCCC4)CC3)n2Cc2c(F)cccc2Cl)o1 was read as TGFb inhibitor inconclusive, ATXN viability inconclusive, TDP1 cell CPT 18µM*, TDP1 cell noCPT 23µM*, ATXN2 expr inh inconclusive and HepG2 tox -22%.
CCn1ccnc1CN1CCCC(C(=O)c2cccc(C(F)(F)F)c2)C1 (configuration not stated) was read as TGFb inhibitor -3%, ATXN viability inactive, TDP1 cell CPT inconclusive, TDP1 cell noCPT 26µM*, ATXN2 expr inh inconclusive and HepG2 tox -7%.
Screening CC(C)NS(=O)(=O)c1ccc(OCC(=O)N2CCN(Cc3ccc4c(c3)OCO4)CC2)c(Cl)c1 returned TGFb inhibitor inconclusive, ATXN viability inactive, TDP1 cell CPT 16µM*, TDP1 cell noCPT 18µM*, ATXN2 expr inh -24% and HepG2 tox -23%.
Screening CCc1cccc(NC(=O)Cn2c(=O)oc3cc(S(=O)(=O)N4CCOCC4)ccc32)c1 returned TGFb inhibitor -21%, ATXN viability inactive, TDP1 cell CPT 23µM*, TDP1 cell noCPT 15µM*, ATXN2 expr inh -11% and HepG2 tox -12%.
For Cc1nc2cc(C(F)(F)F)ccc2n1C1CCN(Cc2nnnn2Cc2cccs2)CC1 the results were TGFb inhibitor -3%, ATXN viability inactive, TDP1 cell CPT 16µM*, TDP1 cell noCPT 16µM*, ATXN2 expr inh 22% and HepG2 tox -24%.
`C#C[C@]1(O)C=C[C@@H]2[C@@H]3CCC4=CC(=O)CC[C@@H]4[C@H]3CC[C@@]21CC` gave ATXN2 expr inh 9%.
For COc1ccc(NC(=O)C(Cc2ccccc2)NS(=O)(=O)c2ccc3c(c2)oc(=O)n3C)c(OC)c1 (configuration not stated) the results were TGFb inhibitor 0%, ATXN viability inactive, TDP1 cell CPT -9%, TDP1 cell noCPT -20%, ATXN2 expr inh 5% and HepG2 tox 1%.
Screening COC(=O)C1=C(c2ccc(S(C)(=O)=O)cc2)C[C@@H]2CC[C@H]1N2C returned TGFb inhibitor 3%, ATXN viability inactive, TDP1 cell CPT 2%, TDP1 cell noCPT 1%, ATXN2 expr inh 11% and HepG2 tox 6%.

Screens deposited in PubChem by National Center for Advancing Translational Sciences (NCATS).
